Experimental data published in PubChem BioAssay (NCATS).
Records with an inconclusive call do not appear. The source made the active and inactive calls. Unless noted, the call rests on the fitted dose curve; in most records, active means well fitted inhibition curve with a large enough effect; inconclusive means small, poorly fitted or top-dose-only effect; inactive means flat fitted curve, though single readings scatter.

What was measured:
CP238 = assay: qHTS profiling for inhibitors of Plasmodium falciparum proliferation (AID 504749);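 further: 0% = DMSO vehicle and full inhibition = artemisinin control; nearly all actives have a fitted effect of over 60% in size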; conditions: P. falciparum in erythrocytes, SYBR Green DNA, 72 h; series mostly up to 28.7 µM
Method in brief: (§1)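 Readout was DNA-dye fluorescence from lysed cultures, ex 485/em 535 nm. Parasitized red cells had grown 72 h with compound; data scaled between 0.29 uM artemisinin and DMSO wells and corrected using vehicle-only plates.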

CP247 = assay: as above; conditions: P. falciparum in erythrocytes, SYBR Green DNA, 72 h; series mostly up to 28.7 µM
Method in brief: as §1

CP250 = assay: as above; conditions: P. falciparum in erythrocytes, SYBR Green DNA, 72 h; series mostly up to 28.7 µM
Method in brief: as §1

CP252 = assay: as above; conditions: P. falciparum in erythrocytes, SYBR Green DNA, 72 h; series mostly up to 28.7 µM
Method in brief: as §1

CP256 = assay: as above; conditions: P. falciparum in erythrocytes, SYBR Green DNA, 72 h; series mostly up to 28.7 µM
Method in brief: as §1

CP260 = assay: as above; conditions: P. falciparum in erythrocytes, SYBR Green DNA, 72 h; series mostly up to 28.7 µM
Method in brief: as §1

CP262 = assay: as above; conditions: P. falciparum in erythrocytes, SYBR Green DNA, 72 h; series mostly up to 28.7 µM
Method in brief: as §1

CP265 = assay: as above; conditions: P. falciparum in erythrocytes, SYBR Green DNA, 72 h; series mostly up to 28.7 µM
Method in brief: as §1

CP266 = assay: as above; conditions: P. falciparum in erythrocytes, SYBR Green DNA, 72 h; series mostly up to 28.7 µM
Method in brief: as §1

CP268 = assay: as above; conditions: P. falciparum in erythrocytes, SYBR Green DNA, 72 h; series mostly up to 28.7 µM
Method in brief: as §1

CP269 = assay: as above; conditions: P. falciparum in erythrocytes, SYBR Green DNA, 72 h; series mostly up to 28.7 µM
Method in brief: as §1

CP286 = assay: as above; conditions: P. falciparum in erythrocytes, SYBR Green DNA, 72 h; series mostly up to 28.7 µM
Method in brief: as §1

CP291 = assay: as above; conditions: P. falciparum in erythrocytes, SYBR Green DNA, 72 h; series mostly up to 28.7 µM
Method in brief: as §1

CP297 = assay: as above; conditions: P. falciparum in erythrocytes, SYBR Green DNA, 72 h; series mostly up to 28.7 µM
Method in brief: as §1

CP305 = assay: as above; conditions: P. falciparum in erythrocytes, SYBR Green DNA, 72 h; series mostly up to 28.7 µM
Method in brief: as §1

CP315 = assay: as above; conditions: P. falciparum in erythrocytes, SYBR Green DNA, 72 h; series mostly up to 28.7 µM
Method in brief: as §1

CP325 = assay: as above; conditions: P. falciparum in erythrocytes, SYBR Green DNA, 72 h; series mostly up to 28.7 µM
Method in brief: as §1

CP329 = assay: as above; conditions: P. falciparum in erythrocytes, SYBR Green DNA, 72 h; series mostly up to 28.7 µM
Method in brief: as §1

CP335 = assay: as above; conditions: P. falciparum in erythrocytes, SYBR Green DNA, 72 h; series mostly up to 28.7 µM
Method in brief: as §1

DFO2036 = assay: as above; conditions: P. falciparum in erythrocytes, SYBR Green DNA, 72 h; series mostly up to 28.7 µM
Method in brief: as §1

DIV14 = assay: as above; conditions: P. falciparum in erythrocytes, SYBR Green DNA, 72 h; series mostly up to 28.7 µM
Method in brief: as §1

DIV17 = assay: as above; conditions: P. falciparum in erythrocytes, SYBR Green DNA, 72 h; series mostly up to 28.7 µM
Method in brief: as §1

DIV30 = assay: as above; conditions: P. falciparum in erythrocytes, SYBR Green DNA, 72 h; series mostly up to 28.7 µM
Method in brief: as §1

Dd2 = assay: as above; conditions: P. falciparum in erythrocytes, SYBR Green DNA, 72 h; series mostly up to 28.7 µM
Method in brief: as §1

ECU = assay: as above; conditions: P. falciparum in erythrocytes, SYBR Green DNA, 72 h; series mostly up to 28.7 µM
Method in brief: as §1

FAB9 = assay: as above; conditions: P. falciparum in erythrocytes, SYBR Green DNA, 72 h; series mostly up to 28.7 µM
Method in brief: as §1

GB4 = assay: as above; conditions: P. falciparum in erythrocytes, SYBR Green DNA, 72 h; series mostly up to 28.7 µM
Method in brief: as §1

HB3 = assay: as above; conditions: P. falciparum in erythrocytes, SYBR Green DNA, 72 h; series mostly up to 28.7 µM
Method in brief: as §1

ICS = assay: as above; conditions: P. falciparum in erythrocytes, SYBR Green DNA, 72 h; series mostly up to 28.7 µM
Method in brief: as §1

JCK = assay: as above; conditions: P. falciparum in erythrocytes, SYBR Green DNA, 72 h; series mostly up to 28.7 µM
Method in brief: as §1

N140 = assay: as above; conditions: P. falciparum in erythrocytes, SYBR Green DNA, 72 h; series mostly up to 28.7 µM
Method in brief: as §1

P93_24 = assay: as above; conditions: P. falciparum in erythrocytes, SYBR Green DNA, 72 h; series mostly up to 28.7 µM
Method in brief: as §1

P94_40 = assay: as above; conditions: P. falciparum in erythrocytes, SYBR Green DNA, 72 h; series mostly up to 28.7 µM
Method in brief: as §1

PAD = assay: as above; conditions: P. falciparum in erythrocytes, SYBR Green DNA, 72 h; series mostly up to 28.7 µM
Method in brief: as §1

PC15 = assay: as above; conditions: P. falciparum in erythrocytes, SYBR Green DNA, 72 h; series mostly up to 28.7 µM
Method in brief: as §1

PC26 = assay: as above; conditions: P. falciparum in erythrocytes, SYBR Green DNA, 72 h; series mostly up to 28.7 µM
Method in brief: as §1

PC49 = assay: as above; conditions: P. falciparum in erythrocytes, SYBR Green DNA, 72 h; series mostly up to 28.7 µM
Method in brief: as §1

SC27B = assay: as above; conditions: P. falciparum in erythrocytes, SYBR Green DNA, 72 h; series mostly up to 28.7 µM
Method in brief: as §1

TAB109 = assay: as above; conditions: P. falciparum in erythrocytes, SYBR Green DNA, 72 h; series mostly up to 28.7 µM
Method in brief: as §1

TAB113 = assay: as above; conditions: P. falciparum in erythrocytes, SYBR Green DNA, 72 h; series mostly up to 28.7 µM
Method in brief: as §1

TAB165 = assay: as above; conditions: P. falciparum in erythrocytes, SYBR Green DNA, 72 h; series mostly up to 28.7 µM
Method in brief: as §1

W2 = assay: as above; conditions: P. falciparum in erythrocytes, SYBR Green DNA, 72 h; series mostly up to 28.7 µM
Method in brief: as §1

[1] = biological target: Nuclear receptor subfamily 1 group I member 2 (Rattus norvegicus) (UniProt Q9R1A7); assay: qHTS assay for small molecule activators of the rat pregnane X receptor (rPXR) signaling pathway (AID 651751; call rule not given here; further: 0% is about no effect); conditions: rPXR reporter cells, luciferase (One-Glo), 24 h
[2] = qHTS assay for small molecule activators of the human pregnane X receptor (PXR) signaling pathway (AID 720659; call rule not given here; further: 0% is about no effect)

Chain of Nuclear receptor subfamily 1 group I member 2 (Rattus norvegicus) (Q9R1A7 whole entry, looked up): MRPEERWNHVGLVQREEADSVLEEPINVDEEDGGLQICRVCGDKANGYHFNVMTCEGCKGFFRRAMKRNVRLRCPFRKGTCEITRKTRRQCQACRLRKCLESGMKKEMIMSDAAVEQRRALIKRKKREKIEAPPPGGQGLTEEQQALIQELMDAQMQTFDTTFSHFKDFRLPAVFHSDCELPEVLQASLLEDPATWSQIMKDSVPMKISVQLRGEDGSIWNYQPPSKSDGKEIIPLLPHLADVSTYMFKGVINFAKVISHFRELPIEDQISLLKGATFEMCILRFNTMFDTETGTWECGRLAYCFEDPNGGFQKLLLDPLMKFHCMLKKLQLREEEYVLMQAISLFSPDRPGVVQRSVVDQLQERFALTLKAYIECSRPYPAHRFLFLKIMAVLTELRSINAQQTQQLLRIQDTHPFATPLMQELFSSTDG

CC1CCC(C(C)C)C(O)C1 (centres undefined)
inactive: Potency (CP238) | Potency (CP247) | Potency (CP250) | Potency (CP252) | Potency (CP256) | Potency (CP260) | Potency (CP262) | Potency (CP265) | Potency (CP266) | Potency (CP268) | Potency (CP269) | Potency (CP286) | Potency (CP291) | Potency (CP297) | Potency (CP305) | Potency (CP315) | Potency (CP325) | Potency (CP329) | Potency (CP335) | Potency (DFO2036) | Potency (DIV14) | Potency (DIV17) | Potency (DIV30) | Potency (Dd2) | Potency (ECU) | Potency (FAB9) | Potency (GB4) | Potency (HB3) | Potency (ICS) | Potency (JCK) | Potency (N140) | Potency (P93_24) | Potency (P94_40) | Potency (PAD) | Potency (PC15) | Potency (PC26) | Potency (PC49) | Potency (SC27B) | Potency (TAB109) | Potency (TAB113) | Potency (TAB165) | Potency (W2) | max response [1] -4.79% | outcome [2]
